# Results: the supplement of paper PMC9694430
# Key:
# Experiment in all cases: thermal shift delta Tm vs DMSO control; higher = stronger stabilization (binding)
# Details in all cases: 12.5 µM; protein concentration 2 µM
# LOC_OS02G45750-cb003 = tested on: LOC_OS02G45750-cb003
# Method in brief: (§1)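 The melting temperature shift given here is a triplicate mean, measured against protein that received only DMSO. Melting temperatures came from Boltzmann fits of differential scanning fluorimetry data on E. coli-expressed, purified rice kinase domain constructs. Each 19.5 μl well contained 2 μM kinase, 100 mM potassium phosphate pH 7.5, 150 mM NaCl, 10% glycerol, 5 × SYPRO Orange and compound in DMSO. Plates were scanned from 25°C to 95°C at 0.05°C/s.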
# LOC_OS02G54510-cb004 = tested on: LOC_OS02G54510-cb004
# Method in brief: as §1
# LOC_OS03G04050-cb001 = tested on: LOC_OS03G04050-cb001
# Method in brief: as §1
# LOC_OS03G12390-cb001 = tested on: LOC_OS03G12390-cb001
# Method in brief: as §1
# LOC_OS03G27990-cb004 = tested on: LOC_OS03G27990-cb004
# Method in brief: as §1
# LOC_OS03G50450-cb001 = tested on: LOC_OS03G50450-cb001
# Method in brief: as §1
# LOC_OS03G50810-cb003 = tested on: LOC_OS03G50810-cb003
# Method in brief: as §1
# LOC_OS04G35114-cb001 = tested on: LOC_OS04G35114-cb001
# Method in brief: as §1
# LOC_OS04G38480-cb003 = tested on: T1, LOC_OS04G38480-cb003
# T1 sequence (whole entry): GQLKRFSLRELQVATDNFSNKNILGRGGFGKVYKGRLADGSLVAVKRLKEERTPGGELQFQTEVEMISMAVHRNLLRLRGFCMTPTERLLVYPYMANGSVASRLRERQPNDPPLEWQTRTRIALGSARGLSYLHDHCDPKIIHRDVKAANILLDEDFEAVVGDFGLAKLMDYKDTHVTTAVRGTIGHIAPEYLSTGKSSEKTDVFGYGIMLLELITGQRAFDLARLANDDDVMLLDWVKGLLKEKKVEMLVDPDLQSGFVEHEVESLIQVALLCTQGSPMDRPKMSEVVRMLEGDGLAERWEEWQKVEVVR
# Method in brief: as §1
# LOC_OS04G41100-cb001 = tested on: T2, LOC_OS04G41100-cb001
# T2 sequence (whole entry): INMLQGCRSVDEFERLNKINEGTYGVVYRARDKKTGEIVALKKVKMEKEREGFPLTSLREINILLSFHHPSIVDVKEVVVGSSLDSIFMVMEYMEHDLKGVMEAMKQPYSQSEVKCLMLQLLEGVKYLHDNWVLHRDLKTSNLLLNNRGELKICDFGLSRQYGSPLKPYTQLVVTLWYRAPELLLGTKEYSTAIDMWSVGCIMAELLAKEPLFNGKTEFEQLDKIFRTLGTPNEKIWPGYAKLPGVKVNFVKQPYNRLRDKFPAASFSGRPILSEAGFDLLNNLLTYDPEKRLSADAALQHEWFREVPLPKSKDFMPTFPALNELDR
# Method in brief: as §1
# LOC_OS04G57630-cb004 = tested on: LOC_OS04G57630-cb004
# Method in brief: as §1
# LOC_OS05G07850-cb002 = tested on: LOC_OS05G07850-cb002
# Method in brief: as §1
# LOC_OS05G16824-cb004 = tested on: LOC_OS05G16824-cb004
# Method in brief: as §1
# LOC_OS05G28520-cb001 = tested on: LOC_OS05G28520-cb001
# Method in brief: as §1
# LOC_OS05G30820-cb001 = tested on: LOC_OS05G30820-cb001
# Method in brief: as §1
# LOC_OS05G43570-cb004 = tested on: LOC_OS05G43570-cb004
# Method in brief: as §1
# LOC_OS06G16330-cb003 = tested on: LOC_OS06G16330-cb003
# Method in brief: as §1
# LOC_OS06G22820-cb001 = tested on: T3, LOC_OS06G22820-cb001
# T3 sequence (whole entry): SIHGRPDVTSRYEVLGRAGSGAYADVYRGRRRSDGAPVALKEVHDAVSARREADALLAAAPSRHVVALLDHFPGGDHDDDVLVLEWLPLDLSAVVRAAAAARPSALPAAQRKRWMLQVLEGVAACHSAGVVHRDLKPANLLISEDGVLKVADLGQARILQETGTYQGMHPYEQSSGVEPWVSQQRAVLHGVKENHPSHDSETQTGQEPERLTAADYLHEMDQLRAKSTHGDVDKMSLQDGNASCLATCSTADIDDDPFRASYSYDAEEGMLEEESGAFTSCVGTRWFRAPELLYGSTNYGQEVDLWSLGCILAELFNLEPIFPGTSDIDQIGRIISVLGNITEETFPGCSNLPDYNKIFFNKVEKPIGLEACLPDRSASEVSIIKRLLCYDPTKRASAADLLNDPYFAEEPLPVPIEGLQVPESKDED
# Method in brief: as §1
# LOC_OS07G06570-cb004 = tested on: LOC_OS07G06570-cb004
# Method in brief: as §1
# LOC_OS07G07230-cb001 = tested on: LOC_OS07G07230-cb001
# Method in brief: as §1
# LOC_OS06G16330-cb003, sequence (as listed by the source): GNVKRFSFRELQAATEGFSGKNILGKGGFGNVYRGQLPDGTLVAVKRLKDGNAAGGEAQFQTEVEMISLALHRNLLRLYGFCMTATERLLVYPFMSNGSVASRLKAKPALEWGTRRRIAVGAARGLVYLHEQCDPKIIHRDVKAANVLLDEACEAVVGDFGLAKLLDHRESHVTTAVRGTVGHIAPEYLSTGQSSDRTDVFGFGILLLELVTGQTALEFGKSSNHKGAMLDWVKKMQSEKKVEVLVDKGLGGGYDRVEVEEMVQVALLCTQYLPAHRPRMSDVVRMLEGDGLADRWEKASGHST
SMILES,thermal shift delta Tm (LOC_OS02G45750-cb003),thermal shift delta Tm (LOC_OS02G54510-cb004),thermal shift delta Tm (LOC_OS03G04050-cb001),thermal shift delta Tm (LOC_OS03G12390-cb001),thermal shift delta Tm (LOC_OS03G27990-cb004),thermal shift delta Tm (LOC_OS03G50450-cb001),thermal shift delta Tm (LOC_OS03G50810-cb003),thermal shift delta Tm (LOC_OS04G35114-cb001),thermal shift delta Tm (LOC_OS04G38480-cb003),thermal shift delta Tm (LOC_OS04G41100-cb001),thermal shift delta Tm (LOC_OS04G57630-cb004),thermal shift delta Tm (LOC_OS05G07850-cb002),thermal shift delta Tm (LOC_OS05G16824-cb004),thermal shift delta Tm (LOC_OS05G28520-cb001),thermal shift delta Tm (LOC_OS05G30820-cb001),thermal shift delta Tm (LOC_OS05G43570-cb004),thermal shift delta Tm (LOC_OS06G16330-cb003),thermal shift delta Tm (LOC_OS06G22820-cb001),thermal shift delta Tm (LOC_OS07G06570-cb004),thermal shift delta Tm (LOC_OS07G07230-cb001)
Cn1c2ccccc2c2c3c(c4c5ccccc5n(CCC#N)c4c21)CNC3=O,5.83 °C,0.92 °C,0.61 °C,2.98 °C,1.85 °C,1.84 °C,6.02 °C,11.6 °C,2.74 °C,0.46 °C,0.32 °C,14.2 °C,7.06 °C,1.51 °C,1.15 °C,1.86 °C,7.19 °C,1.21 °C,-0.17 °C,1.18 °C
CCS(=O)(=O)N1CC(CC#N)(n2cc(-c3ncnc4[nH]ccc34)cn2)C1,2.13 °C,1.15 °C,0.77 °C,1.62 °C,0.66 °C,1.09 °C,0.62 °C,1.29 °C,0.44 °C,0.43 °C,-0.03 °C,4.2 °C,-0.69 °C,0.54 °C,0.72 °C,0.88 °C,2.6 °C,0.77 °C,1.1 °C,0.82 °C
O=C(NOCC1CC1)c1ccc(F)c(F)c1Nc1ccc(I)cc1Cl,0.27 °C,-0.05 °C,1.06 °C,0.75 °C,0.28 °C,0.46 °C,0.83 °C,0.12 °C,1.28 °C,0.9 °C,0.14 °C,1.54 °C,2.02 °C,1.8 °C,0.63 °C,1.06 °C,0.69 °C,1.27 °C,1.57 °C,0.31 °C
"Cc1c(CN2CCN(C(=O)[C@H](C)O)CC2)sc2c(N3CCOCC3)nc(-c3cnc(N)nc3)nc12 [Apitolisib (GDC-0980, RG7422)]",0.62 °C,0.4 °C,0.32 °C,0.75 °C,0.18 °C,1.38 °C,0.78 °C,0.55 °C,1.12 °C,0.47 °C,0.67 °C,2.89 °C,1.9 °C,0.57 °C,0.58 °C,1.24 °C,0.88 °C,0.56 °C,0.61 °C,-0.1 °C
Cc1nc(-c2cn3c(n2)-c2ccc(-c4cnn(C(C)(C)C(N)=O)c4)cc2OCC3)n(C(C)C)n1 [Taselisib (GDC 0032)],1.34 °C,0.17 °C,0.54 °C,-0.31 °C,0.3 °C,0.34 °C,-0.05 °C,0.68 °C,0.83 °C,0.38 °C,0.16 °C,0.89 °C,0.74 °C,0.19 °C,0.59 °C,0.36 °C,-0.08 °C,0.16 °C,1.28 °C,0.87 °C
CO[C@H]1C[C@@H]2CC[C@@H](C)[C@@](O)(O2)C(=O)C(=O)N2CCCC[C@H]2C(=O)O[C@H]([C@H](C)C[C@@H]2CC[C@@H](O)[C@H](OC)C2)CC(=O)[C@H](C)/C=C(\C)[C@@H](O)[C@@H](OC)C(=O)[C@H](C)C[C@H](C)/C=C/C=C/C=C/1C [Rapamycin (Sirolimus)],0.22 °C,0 °C,0.5 °C,0.3 °C,0.16 °C,0.2 °C,-0.04 °C,0.52 °C,1.63 °C,0.69 °C,-0.27 °C,0.51 °C,-0.52 °C,0.16 °C,0.5 °C,0.84 °C,-0.23 °C,0.98 °C,1.23 °C,0.34 °C
Nc1ncnc2n[nH]c(Nc3ccc(F)cc3)c12,4.8 °C,0.26 °C,0.25 °C,2.15 °C,3.38 °C,0.1 °C,0.92 °C,5.47 °C,0.62 °C,0.32 °C,-0.19 °C,8.51 °C,1.59 °C,0.61 °C,0.77 °C,0.52 °C,2.45 °C,0.73 °C,1.75 °C,0.82 °C
COc1cc2c(Oc3ccc(NC(=O)C4(C(=O)Nc5ccc(F)cc5)CC4)cc3F)ccnc2cc1OCCCN1CCOCC1,3.41 °C,2.08 °C,0.79 °C,0.18 °C,0.69 °C,0.65 °C,3.35 °C,3.93 °C,3.42 °C,1.7 °C,6.98 °C,13.9 °C,5.71 °C,16 °C,0.55 °C,0.27 °C,9.02 °C,0.8 °C,0.2 °C,0.3 °C
Clc1ccc(C2(c3ccc(-c4cn[nH]c4)cc3)CCNCC2)cc1,-0.2 °C,0.04 °C,0.31 °C,0.47 °C,0.05 °C,0.32 °C,0.32 °C,0.57 °C,0.33 °C,0.38 °C,0.35 °C,1.23 °C,-0.22 °C,0.22 °C,0.51 °C,1.87 °C,0.19 °C,0.61 °C,1.01 °C,0.03 °C
CCOc1cc2ncc(C#N)c(Nc3ccc(OCc4ccccn4)c(Cl)c3)c2cc1NC(=O)/C=C/CN(C)C [Neratinib (HKI-272)],4.68 °C,0.16 °C,0.41 °C,0.55 °C,1.01 °C,0.39 °C,1.2 °C,5.53 °C,1.27 °C,0.15 °C,1.3 °C,2.1 °C,-0.55 °C,0.73 °C,0.56 °C,0.35 °C,0.45 °C,0.9 °C,1.96 °C,0.81 °C
CNC(=O)c1cc(Oc2ccc3nc(N[C@@H]4CCCC[C@H]4O)sc3c2)ccn1,0.99 °C,-0.11 °C,0.37 °C,0.22 °C,0.15 °C,0.65 °C,0.6 °C,0.24 °C,1.59 °C,0.59 °C,0.41 °C,0.33 °C,2.01 °C,0.77 °C,0.47 °C,0.57 °C,0.27 °C,0.57 °C,0.18 °C,0 °C
Cc1ccc(-n2nc(C(C)(C)C)cc2NC(=O)Nc2ccc(OCCN3CCOCC3)c3ccccc23)cc1 [Doramapimod (BIRB 796)],-1.12 °C,0.33 °C,0.33 °C,-0.03 °C,0.31 °C,0.1 °C,0.01 °C,0.68 °C,0.95 °C,0.9 °C,1.36 °C,1.84 °C,-1.73 °C,0.26 °C,0.82 °C,0.41 °C,0.15 °C,0.9 °C,0.71 °C,0.5 °C
